In PubChem BioAssay (Tox21) one finds Potency and outcome data, which are given here for 8 compounds.

A short description of experiment [1]: qHTS assay to identify small molecule agonists of the peroxisome proliferator-activated receptor delta (PPARd) signaling pathway - cell viability counter screen (AID 743211). Further: nearly all actives have a fitted effect of over 55% in size. The procedure, abridged:
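In the same wells used for beta-lactamase reporter measurement, cytotoxicity is scored by CellTiter-Glo. HEK293H PPARd-bla cells receive compound for 17 h at 37C following a 5 h settling period.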

The target of experiment [2] is Peroxisome proliferator-activated receptor delta (Homo sapiens) (UniProt Q03181). Kind of experiment: qHTS assay to identify small molecule agonists of the peroxisome proliferator-activated receptor delta (PPARd) signaling pathway (AID 743212; calls by dose curve;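 further: HEK293H cells with PPARd UAS beta-lactamase reporter GeneBLAzer system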). The procedure, abridged: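 Beta-lactamase reporter read by fluorescence (LiveBLAzer B/G FRET, 2 h, room temperature). Test agents, in DMSO, incubated at 37 C with PPARd-bla HEK293H cells.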
For orientation: qHTS replaces the single test concentration by a dilution series.

Experiment [3] has as its target Bile acid receptor (Homo sapiens) (UniProt Q96RI1). Kind of experiment: qHTS assay to identify small molecule antagonists of the farnesoid-X-receptor (FXR) signaling pathway (AID 743217; active means well fitted inhibition curve with a large enough effect in the signal ratio in the repeat runs, not every such curve was filed as active; the % refers to the signal ratio). The procedure, abridged:
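Antagonist mode: chenodeoxycholic acid at 50 uM final stimulates a UAS-driven beta-lactamase reporter in HEK 293T FXR-bla cells during 16 h, 37C compound exposure. Read-out is FRET substrate fluorescence after 2 h at room temperature.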

A short description of experiment [4]: qHTS assay to identify small molecule agonists of the farnesoid-X-receptor (FXR) signaling pathway - cell viability counter screen (AID 743218). Further: nearly all actives have a fitted effect of over 45% in size. In a few lines:
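Viability counter screen in the same wells: CellTiter-Glo luminescence, 30 min room-temperature incubation, measured after the beta-lactamase read. Cells were GeneBLAzer FXR-UAS-bla HEK 293T, compound-treated 16 h at 37C.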

The target of experiment [5] is Bile acid receptor (Homo sapiens) (UniProt Q96RI1). Kind of experiment: qHTS assay to identify small molecule agonists of the farnesoid-X-receptor (FXR) signaling pathway (AID 743220; active means well fitted activation curve with a large enough effect in the signal ratio in the repeat runs, not every such curve was filed as active; the % refers to the signal ratio). In a few lines: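 FXR-UAS-bla HEK 293T cells carrying a UAS-driven beta-lactamase reporter were plated for 5 h at 37C/5% CO2, then exposed to DMSO-dissolved Tox21 10K compounds for 16 h at 37C. A LiveBLAzer B/G FRET substrate was loaded for 2 h at room temperature before fluorescence reading.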

The nature of experiment [6]: qHTS assay to identify small molecule antagonists of the farnesoid-X-receptor (FXR) signaling pathway - cell viability counter screen (AID 743221; active means well fitted cell-killing curve with a large enough effect in the repeat runs, not every such curve was filed as active; further: nearly all actives have a fitted effect of over 50% in size). The procedure, abridged:
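Here viability was scored by luminescence after CellTiter-Glo addition to wells already read for beta-lactamase. Prior treatment: compound plus CDCA (50 uM final), 16 h, 37 C, HEK 293T FXR-bla cells.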

Experiment [7] in a line: qHTS assay to identify small molecule agonists of the vitamin D receptor (VDR) signaling pathway - cell viability counter screen (AID 743224). Further: series mostly up to about 63 µM; nearly all actives have a fitted effect of over 50% in size. In a few lines:
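Counter screen run in the same wells as the VDR-bla reporter assay: CellTiter-Glo luminescence, 30 min at room temperature, after 16 h compound treatment at 37C of cells pre-plated for 4 h.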

The nature of experiment [8]: qHTS assay to identify small molecule antagonists of the vitamin D receptor (VDR) signaling pathway - cell viability counter screen (AID 743225). Further: nearly all actives have a fitted effect of over 50% in size. In a few lines: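 Compounds were pinned onto VDR-bla HEK 293T cells together with 1-alpha,25-dihydroxyvitamin D3 at 3 nM final. After 16 h at 37C and 5% CO2 plus the reporter readout, cell viability was measured by CellTiter-Glo luminescence (30 min, room temperature).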

Experiment [9] can be described thus: qHTS assay to identify small molecule agonists of the endoplasmic reticulum stress response signaling pathway (AID 1159516; active means well fitted activation curve with a large enough effect in the signal ratio in the repeat runs, not every such curve was filed as active; the % refers to the signal ratio). In a few lines: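 Ratiometric FRET readout (405 nm excitation; 460 and 530 nm emission) of a beta-lactamase gene driven by the ER stress response element, after 2 hr substrate loading. HeLa ESRE-bla cells were seeded overnight and treated with compounds for only 5 hr at 37 C.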

A short description of experiment [10]: qHTS assay to identify small molecule agonists of the endoplasmic reticulum stress response signaling pathway - cell viability counter screen (AID 1159517; calls by dose curve; further: series mostly up to about 61 µM; nearly all actives have a fitted effect of over 50% in size). The procedure, abridged:
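Cytotoxicity of test compounds toward ESRE-bla HeLa cells was assessed after 5 hr exposure. The luminescent CellTiter-Glo signal was measured 30 min after reagent addition.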

The nature of experiment [11]: qHTS assay to identify small molecule antagonists of the retinoid-related orphan receptor gamma (ROR-gamma) signaling pathway - cell viability counter screen (AID 1159520). Further: nearly all actives have a fitted effect of over 50% in size. The procedure, abridged: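 Tet-on ROR gamma CHO cells (1,000/well) were plated 4 hr, given compounds in DMSO for 2 hr at 37 C, then induced with 1 uM final doxycycline for 16 hr. Viability was read as ATP by CellTiter-Glo luminescence after 30 min.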

The target in experiment [12] is Nuclear receptor ROR-gamma (Homo sapiens) (UniProt P51449). Kind of experiment: qHTS assay to identify small molecule antagonists of the retinoid-related orphan receptor gamma (ROR-gamma) signaling pathway (AID 1159521). The procedure, abridged:
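Test compounds were applied to Tet-on RORγ CHO cells 2 h ahead of doxycycline hyclate (1 uM final). Luciferase reporter activity was quantified by luminescence after 16 h at 37 C and 5% CO2.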

Experiment [13] is described as follows: qHTS assay to identify small molecule agonists of the AP-1 signaling pathway (AID 1159526; calls by dose curve).
The target in experiment [14] is Retinoic acid receptor RXR-alpha (Homo sapiens) (UniProt P19793). Kind of experiment: qHTS assay to identify small molecule agonists of the RXR signaling pathway (AID 1159527; calls by dose curve; further: nearly all actives have a fitted effect of over 35% in size; further: potency means the concentration at half of the fitted maximal effect). The procedure, abridged: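 Using 9-cis retinoic acid as the reference agonist, chemicals were tested in HEK 293T cells […] for 16 hr; substrate loading lasted 2 hr at room temperature.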

Experiment [15] can be described thus: qHTS assay to identify small molecule antagonists of the peroxisome proliferator-activated receptor delta (PPARd) signaling pathway - cell viability counter screen (AID 743213). Further: nearly all actives have a fitted effect of over 50% in size. The procedure, abridged:
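Cytotoxicity counter screen: CellTiter-Glo luminescence read 30 min after addition, in the same wells as the reporter assay. There, PPARd UAS-bla HEK293H cells (3000/well) were treated 17 h at 37 C with compound and 300 nM L165041.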

Experiment [16] deals with Vitamin D3 receptor (Homo sapiens) (UniProt P11473). Kind of experiment: qHTS assay to identify small molecule agonists of the vitamin D receptor (VDR) signaling pathway (AID 743222; calls by dose curve). In a few lines:
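Agonist mode, beta-lactamase reporter: fluorescence from LiveBLAzer B/G FRET substrate (2 h, room temperature) read after 16 h compound treatment at 37 C of VDR-bla cells, which were pre-incubated 4 h after seeding.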

For experiment [17] the target is unchanged. Kind of experiment: qHTS assay to identify small molecule antagonists of the vitamin D receptor (VDR) signaling pathway (AID 743223; active means well fitted inhibition curve with a large enough effect in the signal ratio in the repeat runs, not every such curve was filed as active; the % refers to the signal ratio). In a few lines: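 Inhibition of agonist-driven VDR signalling is scored in VDR-bla cells: 3 nM final 1alpha,25-dihydroxyvitamin D3 plus compound, 16 h at 37C, then beta-lactamase detection by FRET substrate fluorescence after 2 h.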

The nature of experiment [18]: qHTS assay to identify small molecule agonists of the AP-1 signaling pathway - cell viability counter screen (AID 1159525; calls by dose curve; further: nearly all actives have a fitted effect of over 55% in size). The procedure, abridged:
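Each titration point was normalised to DMSO and tetra n-octyl ammonium bromide controls. The read was Cell Titer Glo luminescence after 30 min at RT, following 5 h compound exposure of ME-180 AP-1-bla cells at 37 °C.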

The target in experiment [19] is Peroxisome proliferator-activated receptor delta (Homo sapiens) (UniProt Q03181). Kind of experiment: qHTS assay to identify small molecule antagonists of the peroxisome proliferator-activated receptor delta (PPARd) signaling pathway (AID 743215; active means well fitted inhibition curve with a large enough effect in the signal ratio in the repeat runs, not every such curve was filed as active; the % refers to the signal ratio;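 further: cells stimulated with agonist L165041 at 300 nM final during compound exposure; series mostly up to about 62 µM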). In a few lines:
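Agonist L165041 (300 nM final) added with compound to PPARd-bla HEK293H UAS-bla reporter cells; 17 h incubation at 37 C. Read-out: LiveBLAzer FRET substrate, 2 h at room temperature, fluorescence intensity.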

“And” between values parts separate entries of the source, which are not always exact repeats. Equal values may be shown once. Results filed as inconclusive are left out. The source holds several records for some structures; these can differ, active in one and inactive in another. The source made the active and inactive calls. Unless noted, the call rests on the fitted dose curve; in most records, active means well fitted curve in the direction sought with a large enough effect in the repeat runs; inconclusive means weak or mixed curves; inactive means no such curve, though single readings can be large; an effect the other way counts as inactive or inconclusive.

Vitamin D3 receptor (Homo sapiens), sequence (P11473 whole entry, looked up): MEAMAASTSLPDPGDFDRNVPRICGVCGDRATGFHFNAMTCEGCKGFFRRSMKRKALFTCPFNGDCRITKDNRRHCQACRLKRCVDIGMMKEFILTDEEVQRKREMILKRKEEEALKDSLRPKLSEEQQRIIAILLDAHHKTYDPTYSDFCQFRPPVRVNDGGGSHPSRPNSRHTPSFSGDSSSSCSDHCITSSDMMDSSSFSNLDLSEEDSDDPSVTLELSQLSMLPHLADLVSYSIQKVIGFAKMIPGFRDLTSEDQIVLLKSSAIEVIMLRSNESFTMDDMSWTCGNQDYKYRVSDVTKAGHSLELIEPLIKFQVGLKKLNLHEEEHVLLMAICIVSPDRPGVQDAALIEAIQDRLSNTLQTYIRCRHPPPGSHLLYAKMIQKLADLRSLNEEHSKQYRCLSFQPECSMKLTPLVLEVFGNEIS
Bile acid receptor (Homo sapiens), sequence (Q96RI1 whole entry, looked up): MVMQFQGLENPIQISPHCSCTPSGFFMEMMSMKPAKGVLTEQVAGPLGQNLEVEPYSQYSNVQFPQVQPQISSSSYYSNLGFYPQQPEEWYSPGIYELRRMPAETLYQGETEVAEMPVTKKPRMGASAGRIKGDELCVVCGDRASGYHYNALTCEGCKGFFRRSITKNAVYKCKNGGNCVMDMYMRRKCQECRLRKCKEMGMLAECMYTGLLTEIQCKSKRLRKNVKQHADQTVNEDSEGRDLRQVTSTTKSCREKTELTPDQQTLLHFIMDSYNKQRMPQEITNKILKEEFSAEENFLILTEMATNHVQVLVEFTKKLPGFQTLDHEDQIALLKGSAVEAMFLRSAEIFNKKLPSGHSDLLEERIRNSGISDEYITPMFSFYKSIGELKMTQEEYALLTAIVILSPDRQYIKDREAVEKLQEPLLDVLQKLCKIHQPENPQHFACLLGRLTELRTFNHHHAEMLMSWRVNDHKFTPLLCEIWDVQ
Peroxisome proliferator-activated receptor delta (Homo sapiens), sequence (Q03181 whole entry, looked up): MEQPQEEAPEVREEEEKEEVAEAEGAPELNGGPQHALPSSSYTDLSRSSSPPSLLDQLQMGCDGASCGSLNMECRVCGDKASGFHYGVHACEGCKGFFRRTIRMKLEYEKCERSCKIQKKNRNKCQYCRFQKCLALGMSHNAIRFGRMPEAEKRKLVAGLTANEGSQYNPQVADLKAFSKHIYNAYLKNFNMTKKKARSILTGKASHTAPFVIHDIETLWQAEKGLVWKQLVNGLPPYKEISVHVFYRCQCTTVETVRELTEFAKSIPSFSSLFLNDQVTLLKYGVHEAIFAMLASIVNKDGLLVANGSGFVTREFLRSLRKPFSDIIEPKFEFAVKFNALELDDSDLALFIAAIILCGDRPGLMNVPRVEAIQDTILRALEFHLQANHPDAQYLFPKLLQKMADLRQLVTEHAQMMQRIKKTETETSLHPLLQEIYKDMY
Retinoic acid receptor RXR-alpha (Homo sapiens), sequence (P19793 whole entry, looked up): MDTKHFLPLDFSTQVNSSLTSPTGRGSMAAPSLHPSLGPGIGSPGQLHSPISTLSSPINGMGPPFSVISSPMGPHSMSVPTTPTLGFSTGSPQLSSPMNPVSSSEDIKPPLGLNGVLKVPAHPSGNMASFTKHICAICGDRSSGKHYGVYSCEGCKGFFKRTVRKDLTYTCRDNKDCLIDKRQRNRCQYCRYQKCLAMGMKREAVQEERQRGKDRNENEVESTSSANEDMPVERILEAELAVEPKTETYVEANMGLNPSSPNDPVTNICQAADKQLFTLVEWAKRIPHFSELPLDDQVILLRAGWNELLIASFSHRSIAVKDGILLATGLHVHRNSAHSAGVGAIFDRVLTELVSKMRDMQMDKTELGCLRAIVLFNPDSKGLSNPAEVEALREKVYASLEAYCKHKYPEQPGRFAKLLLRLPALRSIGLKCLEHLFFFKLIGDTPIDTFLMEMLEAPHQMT

On to `Clc1ccc2ccccc2c1`, for which the Potency entry in [1], in experiment [3], in [4], in [6], in experiment [7] and in [8] was “inactive” throughout. Further, the Potency result in [9], in experiment [10], in experiment [11], in experiment [12], in experiment [13] and in experiment [14] was “inactive” each time. Also, the call in [2] and in experiment [5] was inactive.

For the compound `O=C1NC(=O)C(=O)C(=O)N1`, the Potency entry in experiment [1], in experiment [15], in experiment [3], in [4], in experiment [6] and in experiment [17] was “inactive” each time. Besides, the Potency entry in [7], in experiment [9], in experiment [10], in [11], in experiment [12] and in experiment [18] was “inactive” throughout. The Potency entry in experiment [13] and in [14] was “inactive” each time. Also, the compound was classed as inactive in [2], in experiment [5] and in experiment [16].

On to `Clc1ccc(Cl)c(Cl)c1`, for which the Potency entry in experiment [1], in experiment [15], in experiment [4], in [6], in [17] and in experiment [7] was “inactive” in each case. The Potency result in experiment [8], in experiment [9], in experiment [10], in [11], in [12] and in experiment [13] was “inactive” in each case. Also, the compound was classed as inactive in [16]. The Potency entry in [14] was “inactive and 12.3 µM (active)”.

As for `O=C(Cc1ccccc1)OCCc1ccccc1`, the result in experiment [2] and in experiment [16] was inactive. The Potency entry in [15], in experiment [19], in [4], in [6], in experiment [7] and in [8] was “inactive” in each case. Besides, the Potency entry in [9], in experiment [10], in experiment [11], in experiment [12], in experiment [18] and in experiment [13] was “inactive” throughout. For the same compound, in experiment [14], the Potency entry is “inactive”.

As to `CCCN(CCC)C(=O)Cc1c(-c2ccc(Cl)cc2)nc2ccc(Cl)cn12`, the Potency entry in experiment [1], in experiment [15], in [4], in experiment [7], in [9] and in [11] was “inactive” in each case. Moreover, the Potency entry in experiment [12], in experiment [18], in experiment [13] and in [14] was “inactive” each time. Moreover, the compound was called inactive in [2] and in [5].

In the case of `C[C@H]1O[C@H](OC2[C@@H](O)[C@@H](O)C(O)[C@H](O)[C@H]2O)[C@@H](N)C[C@@H]1N=C(N)C(=O)O` (some centres undefined), the call in experiment [2] was inactive. The Potency result in [15], in [19], in experiment [4], in experiment [6], in experiment [7] and in experiment [9] was “inactive” in each case. Further, the Potency result in experiment [11], in [12], in [18], in [13] and in experiment [14] was “inactive” each time.

Turning to `CCCCC1C(=O)NC(=O)N(C2CCCCC2)C1=O` (centres undefined), the Potency result in experiment [1], in [15], in experiment [3], in [4], in experiment [6] and in experiment [17] was “inactive” in each case. For the same compound, the Potency result in experiment [7], in experiment [8], in experiment [9], in [11], in experiment [12] and in [13] was “inactive” in each case. For the same compound, in experiment [14], the Potency entry is “inactive”. For the same compound, the call in [5] and in [16] was inactive.

In the case of `NP(N)(=O)NC(=O)c1ccc(F)cc1`, the compound was called inactive in experiment [2] and in experiment [16]. Besides, the Potency result in experiment [15], in experiment [19], in experiment [4], in [6], in experiment [7] and in [8] was “inactive” throughout. Further, the Potency entry in experiment [9], in experiment [10], in experiment [11], in experiment [12], in experiment [18] and in experiment [13] was “inactive” throughout. Besides, in [14], the Potency result was “inactive”.
